Compounds with a hit are over-represented: about 8.7% of the library has one in this group of screens.
Vaccinia mCherry: vaccinia inhibition (mCherry reporter); Vaccinia virus mCherry reporter infection, fluorescence; actives 0.63% (n = 310,000); AID 720579; Potency, µM (highest dose often 36.5 µM), without a hit: top-dose activity change, negative = inhibition, hits mostly inhibitors; calls by dose curve; tested in A549 cells; further: nearly all actives have a fitted effect of over 35% in size
Vaccinia Venus: vaccinia inhibition (Venus reporter); actives 0.46% (n = 330,000); Vaccinia virus Venus reporter expression, fluorescence; Potency, µM (titrated, usually from 36.5 µM), without a hit: at the highest dose activity change, negative = inhibition, actives largely listed as inhibitors; calls by dose curve; tested in A549 cells; further: nearly all actives have a fitted effect of over 30% in size
Pf growth 48h: inhibits P. falciparum growth in the first generation, 48 h; P. falciparum luciferase growth in erythrocytes, 48 h; Potency, µM (doses to about 28.7 µM), inactives show at the highest dose activity change, negative = inhibition, hits mostly inhibitors; actives 5.9% (n = 310,000)
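Luminescence readout; reporter = integrated firefly luciferase in P. falciparum. RBC culture at 2% hematocrit, 0.1% parasitemia final, 37 C/5% CO2; decreased signal taken as growth inhibition.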
AMA1-RON2 inh: inhibitors of Plasmodium falciparum AMA1-RON2 interaction; AlphaScreen AMA1-biotinylated RON2 peptide binding; Potency, µM (titrated, usually from 58.2 µM), for the others: at the top dose activity change, negative = inhibition, most hits filed as inhibitors; actives 0.2% (n = 360,000);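 further: 0% = vehicle wells and -100% = peptide control; nearly all actives have a fitted effect of over 45% in size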
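AMA1 (3D7) with his tag at 25 nM final met compounds first, then biotinylated RON2 peptide at 25 nM; detection used donor plus acceptor beads, 10 µg/mL apiece, read by AlphaScreen after 30 min at room temperature.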
Pf growth 96h: P. falciparum growth inhibition at 96 hours; P. falciparum luciferase reporter growth, 96 h; Potency, µM (highest dose often 28.7 µM), for inactives: at the top dose activity change, negative = inhibition, actives largely listed as inhibitors; actives 6.9% (n = 320,000); AID 504834
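Readout is luminescence from an integrated firefly luciferase in P. falciparum. Red cells, 2% hematocrit and 0.05% parasitemia final, were cultured with compound through two parasite generations (96 hours) at 37 C, 5% CO2.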
An asterisk follows results filed as active; i = inactive; ? = inconclusive; . = no result shown; [ ] = remark or other dose. Unless noted, the call rests on the fitted dose curve; in most records, active means well fitted curve in the direction sought with a large enough effect; inconclusive means small, poorly fitted or top-dose-only effect, or another doubt; inactive means no such curve, though single readings can be large; an effect the other way counts as inactive or inconclusive. Unless noted, on the % scale 0 is the no-effect control and ±100 the full control effect; potency means the concentration at half of the fitted maximal effect.

SMILES	Vaccinia mCherry	Vaccinia Venus	Pf growth 48h	AMA1-RON2 inh	Pf growth 96h
Cc1cc(C)c(C(=O)N(CCN(C)C)CC2CCCN(Cc3ccccc3F)C2)o1 (stereo not given)	-23%	-12%	12µM*	-12%	?
CC(=O)c1ccc2c(c1)Cc1cc(C(C)=O)ccc1-2	i	-18%	271%	-1%	5.2µM*
COc1cccc(NC(=O)CCC(=O)N2Cc3ccccc3Oc3ncccc32)c1	-15%	-8%	.	.	.
CCS(=O)(=O)Nc1cc(C(=O)N2CCC[C@H]2CO)c2c(c1)nc(-c1ccccc1)n2C	-4%	-4%	.	.	.
CCCCN(CC)CCNC(=O)CCn1cnc2onc(-c3ccc(F)cc3)c2c1=O	6%	7%	.	.	.
CCN(C(=O)C1CCN(S(=O)(=O)c2c(C)noc2/C=C/c2ccc(C)cc2)CC1)c1cccc(C)c1	-4%	3%	.	.	.
Cc1ccc(C(=O)NCCc2nnc3n2CCN(C(=O)c2ccnc(Cl)c2)CC3)cc1	0%	2%	.	.	.
CC(C)Cn1c(CNC(=O)c2ccccc2)nc2ccccc21	.	.	16%	34%	53%
Cc1onc(-c2ccccc2)c1C(=O)Nc1cccc(OC(C)C)c1	?	?	-6%	-16%	13µM*
CC(C)(C)OC(=O)N1CCC(c2c(C(=O)N3CCN(c4ccccn4)CC3)cnn2-c2ccc(F)cc2F)CC1	-11%	-12%	.	.	.
COc1ccc(C)cc1S(=O)(=O)N1CCCC(C(=O)N2CCN(c3ccccc3)CC2)C1 (stereo not given)	.	.	7.4µM*	-1%	10µM*
CCOC(=O)[C@@H]1[C@H]2COc3cc(OC)ccc3[C@@H]2N2C(=O)N(c3ccc(C(F)(F)F)cc3)C(=O)[C@]12C	-13%	-12%	?	-3%	12µM*
Cc1cccc(NS(=O)(=O)c2cccc(C(=O)NCC3(N4CCCCC4)CCCCC3)c2)c1	-9%	-25%	6.6µM*	-20%	8.3µM*
CCCC(c1nnnn1CS(=O)(=O)c1ccc(C)cc1)N1CCN(c2ccccc2)CC1 (stereo not given)	-6%	-23%	12µM*	-4%	0%
COc1ccc(CNCCC(c2ccc(OC)cc2)c2ccccc2OC)cc1 (stereo not given)	i	-26%	?	5%	?
COc1ccc(CNC(=O)CN(C(=O)c2csnn2)c2ccc(F)cc2)cc1	-25%	-12%	-10%	-13%	-2%
Cc1ccc2cc(CN(CC(C)C)S(=O)(=O)c3cccc4nonc34)c(=O)[nH]c2c1	.	.	?	-2%	10µM*
CCOC(=O)N1CCC2(CC1)OC(=O)C(C)=C2C(=O)NCc1ccccc1OC	-14%	-8%	.	.	.
NC(=O)C1CCN(C(=O)c2ccc3nc(-c4ccccc4)c(-c4ccccc4)nc3c2)CC1	-12%	0%	10µM*	-5%	?
Cc1oc2ccc(O)c(CN3CCOCC3)c2c1C(C)O (stereo not given)	-8%	0%	17%	8%	-8%
COc1ccccc1C(=O)Nc1ccc(S(=O)(=O)N2CCc3ccccc32)cc1	-21%	-17%	.	3%	?
COc1ccc(-c2cc(C(=O)N/N=C/c3ccc4c(c3)OCO4)c3ccccc3n2)c(OC)c1	?	6%	?	22%	?
CN=C1SC(CC(=O)Nc2ccccc2F)C(=O)N1C (stereo not given)	i	-9%	16%	31%	10%
CC(=O)NC(c1ccco1)c1ccc2cccnc2c1O (stereo not given)	.	?	10µM*	?	7%
Cc1cc(N2CCN(C)CC2)nc2ccc(NC(=O)c3ccc(C(C)(C)C)cc3)cc12	?	14µM*	.	.	.
SMILES	Vaccinia mCherry	Vaccinia Venus	Pf growth 48h	AMA1-RON2 inh	Pf growth 96h
O=[N+]([O-])c1ccc(/C=C2\C=Cc3ccccc32)cc1	9%	-9%	.	.	.
C#CCOCCOCCOCCNc1nc(N2CCN(C(=O)C(Cc3cc4ccccc4[nH]3)n3cc(C(N)C(C)CC)nn3)CC2)nc(N2CCN(C(=O)C(Cc3cc4ccccc4[nH]3)n3cc(C(N)C(C)CC)nn3)CC2)n1 (stereo not given)	-14%	-14%	?	-22%	4.1µM*
CC(=O)c1cccc(NC(=S)N2CCN(S(=O)(=O)c3ccccc3)CC2)c1	-17%	-12%	?	?	4.1µM*
COC(=O)C1=C(c2ccc(F)cc2OCc2ccccc2)C[C@@H]2CC[C@H]1N2C(=O)N1CCCC1	i	-26%	9.3µM*	0%	?
OCCC1CN(Cc2ccc(-n3cccn3)cc2)CCN1Cc1ccccc1 (stereo not given)	-10%	-13%	-10%	1%	8.3µM*
COc1ccc(OC)c(CN2CCN(C(=O)c3cccc4ccccc34)CC2)c1	-8%	-5%	-3%	?	7%
c1cncc(OC2CCN(Cc3ccc4c(c3)CN(Cc3ccc5c(c3)OCCO5)CCO4)CC2)c1	-23%	-17%	.	.	.
Cn1c(CNC(=O)CSc2n[nH]c(-c3ccccc3)n2)nc2ccccc21	-14%	-11%	.	.	.
CCc1nn2c(=O)cc(COC(=O)c3ccccc3NC(=O)COc3ccc(C)c(C)c3)nc2s1	-8%	-22%	.	.	.
COc1ccc(C(=O)NCc2nc(-c3cccc(NC(=O)c4ccc(C)s4)c3)oc2C)cc1	-11%	0%	.	.	.
CCCCN(C)CC(O)Cn1cc(/C=C/C(=O)c2cccs2)c2ccccc21 (stereo not given)	?	?	8.3µM*	-12%	4.1µM*
Cc1cccc(CN2CCCC(C(=O)c3cccc(OC(C)C)c3)C2)n1 (stereo not given)	.	.	?	15%	-19%
N#Cc1ccc(-c2csc(NNC(=O)c3ccc(Br)cc3)n2)cc1	.	14µM*	1.7µM*	13%	2.9µM*
CCS(=O)(=O)c1ncc(Cl)c(C(=O)Nc2ccc(S(=O)(=O)N3CCC(C)CC3)cc2)n1	?	18µM*	15%	-14%	64%
Cc1ccc(C)c(N2CCN(C(=O)c3ccc(CS(=O)(=O)c4ccccc4C)o3)CC2)c1	.	.	?	-18%	?
CCOc1cc(C)c(C(C)C)cc1S(=O)(=O)N1CC(C)OC(C)C1 (stereo not given)	.	-37%	13µM*	1%	.
CC(C)N1C(=O)c2ccccc2C1C(=O)NC1CCCCCC1 (stereo not given)	.	.	-15%	23%	0.74µM*
Cc1cc(C)nc(N2CCC(C(=O)Nc3ccc4c(c3)CCC4)CC2)n1	.	.	16%	-3%	12µM*
CCCNC(=O)c1ccc2c(c1)C1C3CCC(C3)C1C(c1ccccc1)N2 (stereo not given)	.	.	9.3µM*	-17%	.
COc1ccc2nccc(/C=C/c3ccc(N(C)C)cc3)c2c1	-13%	-9%	.	.	.
Cc1noc(C)c1COC(=O)CCCc1nc2ccccc2s1	-8%	-5%	-18%	-13%	5.2µM*
Cc1ccc(C(=O)Nc2ccccc2N2CCCCC2)cc1S(=O)(=O)N1CCOCC1	?	-29%	.	-4%	.
CCOC(=O)C1=C(N)Oc2cc(O)ccc2C1c1ccc([N+](=O)[O-])cc1 (stereo not given)	-11%	-12%	9.3µM*	-7%	?
CCn1cc(C(=O)N(C)Cc2ccccc2)c(=O)c2cc(S(=O)(=O)N3CCc4ccccc4C3)ccc21	-19%	-13%	.	.	.
COc1ccc(C(=O)Nc2ccc3nc(N4CCN(C)CC4)cc(C)c3c2)c(OC)c1	-9%	-25%	7.4µM*	-2%	30%
Cc1cccc2c1NC(=O)C21OCC(CO)([N+](=O)[O-])CO1 (stereo not given)	?	0%	7%	8%	2.6µM*
N/C(=N\O)c1ccncc1	-16%[7.34 µM]	-6%[7.34 µM]	6%	-1%	14%
CCn1c(NCc2cc(Cl)ccc2O)nc2ccccc21	.	.	7.4µM*	9%	5.2µM*
